In PubChem BioAssay (NCI):
The panel holds about 83,000 compounds, 20% with a hit somewhere; the sample as a whole holds those more often.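 Activity criterion: percent growth below 10, measured after cells in 96-well plates were exposed to a single compound concentration for 48 hours.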 Activity calls are given as the source filed them.

Each molecule was assayed on A549/ATCC NSCLC (assay: NCI-60 one-dose screen, 48 h (100 = growth as untreated, 0 = no growth, -100 = all killed)). Settings: 10 µM unless noted.

Row | Structure (SMILES) | growth
1 | CCN1CCN(C(=O)[C@]23CCC(C)(C)C[C@@H]2C2=CC[C@@H]4[C@@]5(C)C/C(=C/c6ccncc6)C(=O)C(C)(C)[C@@H]5CC[C@@]4(C)[C@]2(C)CC3)CC1 | 4.33% (active)
2 | COc1ccc(/C=C(\C#N)c2cc3ccccc3n2S(C)(=O)=O)cc1 | 104% (inactive)
3 | Cc1ccc(S(=O)(=O)Nc2ccc(-c3cc(-c4cccc(F)c4)c(C#N)c(=O)[nH]3)cc2)cc1 | 68.2% (inactive)
4 | N#CC1=C(N)Oc2c(c(N)nn2-c2ccccc2)C1c1ccc(Cl)cc1 (stereo unspecified) | 100% (inactive)
5 | C=C(C)[C@@H]1CC[C@]2(CN)CC[C@]3(C)[C@H](CC[C@@H]4[C@@]5(C)CCC(=O)NC(C)(C)[C@@H]5CC[C@]43C)[C@@H]12 | 59.3% (inactive)
6 | CC1(C)[C@@H](O)CC[C@]2(C)[C@H]3CC[C@@H]4[C@H]5[C@H](C(=O)/C=C/c6ccc(C(F)(F)F)cc6)CC[C@]5(CO)CC[C@@]4(C)[C@]3(C)CC[C@@H]12 | 47.8% (inactive)
